Experimental data from PubChem BioAssay (NCATS).
Inconclusive results are not listed. Activity calls are given as the source filed them. Calls follow the shape of the dose curve; as a rule, active = well fitted curve in the direction sought with a large enough effect; inconclusive = small, poorly fitted or top-dose-only effect, or another doubt; inactive = no such curve, though single readings can be large; an effect the other way counts as inactive or inconclusive.

Assays:
[1] = Cell Viability - H-4-II-E (AID 543);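 also: cells exposed to compound for 40 hours; % is scaled to controls: 0 for no effect and ±100 for the full control effect; nearly all actives have a fitted effect of over 35% in size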
In short: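 AC50 from Hill-modelled qHTS concentration-response curves. H-4-II-E rat hepatoma cells in complete medium, 40 hr exposure at 37 °C, viability by CellTiter-Glo ATP luminescence.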

[2] = Cell Viability - SH-SY5Y (AID 544); settings: SH-SY5Y neuroblastoma cell viability; viability change, negative = cytotoxic: at 92.2 µM (top of the series);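 also: cells exposed to compound for 40 hours; nearly all actives have a fitted effect of over 55% in size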; also: potency is read from the fitted curve at half-maximal effect
In short: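 Quantitative HTS in SH-SY5Y neuroblastoma cells, 40 hr treatment at 37 °C, ATP content by luciferase luminescence; AC50 from Hill fits.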

[3] = Cell Viability - Renal Proximal Tubule (AID 545);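 also: cells exposed to compound for 40 hours; nearly all actives have a fitted effect of over 40% in size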
In short: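 Cytotoxicity is scored as a concentration-dependent drop in cellular ATP in primary rat renal proximal tubule cells exposed for 40 hr. AC50 derives from Hill modelling.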

[4] = Cell Viability - Mesenchymal (AID 546);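 also: cells exposed to compound for 40 hours before reading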
In short: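 In this qHTS cytotoxicity format, glomerulus-derived human mesenchymal kidney cells received compound for 40 hr, then luciferase-based ATP quantitation. Concentration-response data were fitted with the Hill equation.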

[5] = Cellular Toxicity (caspase-3) HepG2 (AID 654);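 also: cells exposed to compound for 16 hours before reading; 0% = DMSO alone and 100% = caspase signal from 100 µM tamoxifen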
In short: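 Concentration-response AC50 values reflect caspase-3/7 induction in HepG2 cells after 16 hours of compound exposure, quantified by luminescence from liberated aminoluciferin and referenced to 100 uM tamoxifen as full stimulation.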

[6] = Cellular Toxicity (caspase-3) Jurkat (AID 655); settings: Jurkat caspase-3 activation, luminescence; caspase-3 activation: at 92.2 µM (top of the series), DMSO = 0%, tamoxifen = 100%;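 also: cells exposed to compound for 16 h at 37 °C before reading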
In short: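 Caspase 3/7 activation is scored as increased luminescence in Jurkat cells cultured with compound for 16 hours in complete medium. AC50 values come from Hill fits of qHTS concentration-response data normalized to DMSO and 100 uM tamoxifen controls.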

[7] = Cellular Toxicity (caspase-3) HUV-EC-C (AID 656);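 also: cells exposed to compound for 16 h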
In short: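 Read-out: luminescence proportional to caspase 3/7 activity, measured 20 min after adding Caspase-Glo 3/7 reagent. Cells (HUV-EC-C) had received compound for 16 hr at 37°C. Increases relative to DMSO and 100 uM tamoxifen gave concentration-response AC50 values.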

[8] = Cellular Toxicity (caspase-3) SHSY5Y (AID 657);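 also: cells exposed to compound for 16 hours at 37 °C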
In short: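 Cells plated and incubated 5 h at 37 °C, dosed over a concentration range, incubated 16 h, then given Caspase-Glo 3/7 reagent for 1 h at room temperature before luminescence reading. Staurosporine (10 uM) defined full stimulation.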

[9] = Cellular Toxicity (caspase-3) BJ (AID 658);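 also: 0% = DMSO basal and 100% = 10 µM staurosporine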
In short: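 Plated BJ cells (1000/well) rested 5 hr, received compound for 16 hr at 37 °C, then Caspase-Glo 3/7 reagent for 1 hr at room temperature before luminescence reading.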

[10] = Cellular Toxicity (caspase-3) MRC-5 (AID 659);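 also: cells exposed to compound for 16 h at 37 °C; 0% = DMSO basal and 100% = 10 µM staurosporine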
In short: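 Apoptosis readout in MRC-5 cells: luciferase light generated after caspase 3/7 cleaves a peptide-aminoluciferin substrate, measured post 16 hr compound incubation at 37 °C.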

CC(=O)c1nccs1
inactive: Potency [1] | Potency [2] | Potency [3] | Potency [4] | Potency [5] | caspase-3 activation [6] 0.174% | outcome [7] | outcome [8] | outcome [9] | outcome [10]

Cc1ccc2ccccc2c1[N+](=O)[O-]
inactive: Potency [1] | Potency [2] | Potency [3] | Potency [4] | Potency [5] | caspase-3 activation [6] -0.271% | outcome [7] | outcome [8] | outcome [9] | outcome [10]

CC(C)(O)C(=O)O
inactive: Potency [1] | Potency [2] | Potency [3] | Potency [4] | Potency [5] | caspase-3 activation [6] -0.979% | outcome [7] | outcome [8] | outcome [9] | outcome [10]

Clc1ccccn1
inactive: Potency [1] | Potency [2] | Potency [3] | Potency [4] | Potency [5] | caspase-3 activation [6] -1.1% | outcome [7] | outcome [8] | outcome [9] | outcome [10]

COc1ccc(N)c(C)c1
inactive: Potency [1] | Potency [2] | Potency [3] | Potency [4] | Potency [5] | caspase-3 activation [6] 0.894% | outcome [7] | outcome [8] | outcome [9] | outcome [10]

Cc1cc(C)cc(O)c1
inactive: Potency [1] | Potency [2] | Potency [3] | Potency [4] | Potency [5] | caspase-3 activation [6] 0.986% | outcome [7] | outcome [8] | outcome [9] | outcome [10]

O=[N+]([O-])c1ccc2nc[nH]c2c1
inactive: Potency [1] | Potency [2] | Potency [3] | Potency [4] | Potency [5] | caspase-3 activation [6] 0.964% | outcome [7] | outcome [8] | outcome [9] | outcome [10]

CC1CCC2CC1C2(C)C (stereo not given)
inactive: Potency [1] | Potency [2] | Potency [3] | Potency [4] | Potency [5] | caspase-3 activation [6] -1.25% | outcome [7] | outcome [8] | outcome [9] | outcome [10]

C1CCOC1
inactive: Potency [1] | Potency [2] | Potency [3] | Potency [4] | Potency [5] | caspase-3 activation [6] -0.19% | outcome [7] | outcome [8] | outcome [9] | outcome [10]

COCCOC(=O)c1ccccc1C(=O)OCCOC
inactive: Potency [1] | Potency [2] | Potency [3] | Potency [4] | Potency [5] | caspase-3 activation [6] 0.0969% | outcome [7] | outcome [8] | outcome [9] | outcome [10]

OC/C(Br)=C(\Br)CO
inactive: Potency [1] | Potency [2] | Potency [3] | Potency [4] | Potency [5] | caspase-3 activation [6] 3.75% | outcome [7] | outcome [8] | outcome [9] | outcome [10]

ON=C1CCCCC1
inactive: Potency [1] | Potency [2] | Potency [3] | Potency [4] | Potency [5] | caspase-3 activation [6] -0.266% | outcome [7] | outcome [8] | outcome [9] | outcome [10]

O=C(Cl)c1c(Cl)cccc1Cl
inactive: Potency [1] | Potency [2] | Potency [3] | Potency [4] | Potency [5] | caspase-3 activation [6] 2.4% | outcome [7] | outcome [8] | outcome [9] | outcome [10]

CCOc1cc(OCC)c(C(C)=O)cc1OCC
inactive: Potency [1] | Potency [2] | Potency [3] | Potency [4] | Potency [5] | caspase-3 activation [6] -0.274% | outcome [7] | outcome [8] | outcome [9] | outcome [10]

C=CCCCCCCC=C
inactive: Potency [1] | Potency [2] | Potency [3] | Potency [4] | Potency [5] | caspase-3 activation [6] 2.57% | outcome [7] | outcome [8] | outcome [9] | outcome [10]

CSCCC=O
inactive: Potency [1] | Potency [2] | Potency [3] | Potency [4] | Potency [5] | caspase-3 activation [6] -1.33% | outcome [7] | outcome [8] | outcome [9] | outcome [10]

CCC(C)(C)C
inactive: Potency [1] | Potency [2] | Potency [3] | Potency [4] | Potency [5] | caspase-3 activation [6] -0.787% | outcome [7] | outcome [8] | outcome [9] | outcome [10]

C[C@@H]1O[C@@H](O[C@@H]2[C@@H](O)[C@H](OCCc3ccc(O)c(O)c3)O[C@H](CO[C@@H]3O[C@H](CO)[C@@H](O)[C@H](O)[C@H]3O)[C@H]2OC(=O)/C=C/c2ccc(O)c(O)c2)[C@H](O)[C@H](O)[C@H]1O
inactive: Potency [1] | Potency [2] | Potency [3] | Potency [4] | Potency [5] | caspase-3 activation [6] -3.29% | outcome [7] | outcome [8] | outcome [9] | outcome [10]

Cc1ccc(N(C)C)cc1
inactive: Potency [1] | Potency [2] | Potency [3] | Potency [4] | Potency [5] | caspase-3 activation [6] 2.02% | outcome [7] | outcome [8] | outcome [9] | outcome [10]

C=CC(=O)OCCCC
inactive: Potency [1] | Potency [2] | Potency [3] | Potency [4] | Potency [5] | caspase-3 activation [6] 0.501% | outcome [7] | outcome [8] | outcome [9] | outcome [10]

CC(=O)OCc1ccco1
active: Potency [2] 31.6 µM
inactive: Potency [1] | Potency [3] | Potency [4] | Potency [5] | caspase-3 activation [6] 13.6% | outcome [7] | outcome [8] | outcome [9] | outcome [10]

CC(C)Nc1ccccc1
inactive: Potency [1] | Potency [2] | Potency [3] | Potency [4] | Potency [5] | caspase-3 activation [6] 2.39% | outcome [7] | outcome [8] | outcome [9] | outcome [10]

CCCCCCC(=O)O
inactive: Potency [1] | Potency [2] | Potency [3] | Potency [4] | Potency [5] | caspase-3 activation [6] 0.927% | outcome [7] | outcome [8] | outcome [9] | outcome [10]

CC(C)C(C)C
inactive: Potency [1] | Potency [2] | Potency [3] | Potency [4] | Potency [5] | caspase-3 activation [6] -0.000823% | outcome [7] | outcome [8] | outcome [9] | outcome [10]

C=Cc1ccccc1C=C
inactive: Potency [1] | Potency [2] | Potency [3] | Potency [4] | Potency [5] | caspase-3 activation [6] -0.124% | outcome [7] | outcome [8] | outcome [9] | outcome [10]

CCOc1ccccc1N
inactive: Potency [1] | Potency [2] | Potency [3] | Potency [4] | Potency [5] | caspase-3 activation [6] 0.926% | outcome [7] | outcome [8] | outcome [9] | outcome [10]
